Target: CBWD1
Experiment: pooled miR-30 sensor sort-seq; sequence = guide strand
Conditions: shRNA

Going from TACATCTTCTTCTGGAACCAGG to TTCTTCTGGAACCAGGTCTGTT, the sensor-assay potency score (higher = more potent) falls from -0.734 to -0.933.

AAGCAACTTGTCTAGTAGCTTC gave a sensor-assay potency score (higher = more potent) of -0.327.

Target: CBWD2
Experiment: as above
Conditions: shRNA

First: TTATGGATCTAATTGTCGCTCT
Second: TATTTTGAATCCACTATAGTTA
The sensor-assay potency score (higher = more potent) of the first is higher: 0.237 for the first, -0.411 for the second.

TTTATGGATCTAATTGTCGCTC gave a sensor-assay potency score (higher = more potent) of -0.0827.

Target: CBWD3
Experiment: as above
Conditions: shRNA

Going from TTACATCTTCTTCTGGAACCAG to TTATCCAATCCTTTTGATAAGA, the sensor-assay potency score (higher = more potent) falls from 0.201 to -1.37.

Compared with TTTATGGATCTAATTGTCGTTC, TTTATTATCCAATCCTTTTGAT is higher in sensor-assay potency score (higher = more potent): -0.438 for the first, -0.0523 for the second.

Compared with TCTTCTGGAACCAAGTCTGTTT, TACATCTTCTTCTGGAACCAAG is lower in sensor-assay potency score (higher = more potent): -0.303 for the first, -0.337 for the second.

Compared with TATTATCCAATCCTTTTGATAA, TTATTATCCAATCCTTTTGATA is higher in sensor-assay potency score (higher = more potent): -1.72 for the first, -1.04 for the second.

With TTGTCGTTCTTAATTTCTTTAC the sensor-assay potency score (higher = more potent) was -1.76.
